ChEMBL document CHEMBL3988442, “University of Dundee, Small-Polar-MMV Screening Library” (2021)

Target: AMP-activated protein kinase, AMPK (Homo sapiens) (UniProt P54646+O43741+P54619+Q9UGJ0+Q9Y478+Q13131+Q9UGI9)
Assay: AMP-dependent Kinase enzyme assay. An in vitro enzyme assay that detects ADP turnover that is directly proportional to AMPK activity. This uses naive AMPK that is activated during the assay with MK-8722
Assay type: functional
Set-up: scale not given: direction of the effect not stated beside the values
Conditions: 30 µM

Row | Compound | Percent Effect [%]
1 | CC(NC(=O)N1CCCC1)c1ccc(S(N)(=O)=O)cc1 (stereo not given) | 9.72
2 | CNc1ccc(C2CN(c3nc(C)cc(C)n3)CCO2)nc1 (stereo not given) | 18
3 | Cc1nc(C)c(CN2CCOC(Cc3ccccc3Cl)C2)nc1C (stereo not given) | 0.455
4 | Cc1cccc(C(C)C)c1NC(=O)NCCN(C(C)C)C(C)C | 15.2
5 | CCCn1nnnc1CN(CC)CC1COc2ccccc2O1 (stereo not given) | 1.1
6 | CCn1ncnc1C1CC(=O)NCc2nc(N)sc21 (stereo not given) | -18.1
7 | O=C1CCC(=O)N1CCn1nnc(-c2cccc(Cl)c2)n1 | -7.61
8 | CCc1ccc(-c2noc(Cn3nc(C(N)=O)ccc3=O)n2)cc1 | -8.7
9 | CCN(Cc1cnc(C)cn1)C1CCN(c2ccccc2)C1=O (stereo not given) | -4.52
10 | Cc1ccc(S(=O)(=O)N2CCN(Cc3ccncc3)CC2)c(Cl)c1 | -6.37
11 | Cn1ccnc1-c1cnn(CC(=O)Nc2ccnn2C)c1 | -2.32
12 | CCOc1ccc2cc(C(=O)NCCC(=O)N(C)C)[nH]c2c1 | -3.77
13 | CCc1noc(C(C)Sc2nnc(C3CC3)n2CC(N)=O)n1 (stereo not given) | -8.4
14 | CC(C)c1nc(CN(C)C(=O)C(O)c2ccc(Cl)cc2)cs1 (stereo not given) | -2.36
15 | O=C(C1CC(c2cccc(F)c2)=NO1)N1CCc2ccccc21 (stereo not given) | 13.6
16 | Cc1cnc(C(=O)N2CC(=O)N(c3ccccc3Cl)CC2C)cn1 (stereo not given) | 12.5
17 | CCNC(=O)[C@@H]1C[C@H](N)CN1c1cc(CC)nc(N(C)C)n1 | -13.7
18 | COc1cccc(CCC(=O)Nc2ccn(C)n2)c1OC | 10.3
19 | C[C@@H]1CN(C(=O)Cn2ccc3ncccc3c2=O)C[C@H](C)O1 | -2.09
20 | CN(Cc1nc2ccccc2[nH]1)C(=O)CN(C)c1ccc(Cl)cn1 | -0.551

Row | Compound | Percent Effect [%]
21 | COc1cccc2ccc(N3CCC(O)(C(=O)O)CC3)nc12 | 1.15
22 | CC(C)c1noc(CN2CCN(C(=O)OC(C)(C)C)C(C)C2)n1 (stereo not given) | -3.51
23 | Cc1ccnc2c1NC(=O)CN2C(=O)CCc1cccs1 | -0.535
24 | O=C(NCc1nnc2n1CCC2)c1cccc(Br)c1 | 3.99
25 | Cc1c(NC(=O)CN2CCN(C3CCCC3)C(=O)C2)cnn1C | 2.4
26 | CN1C[C@@H]2CC[C@H](C1)N(Cc1ccccc1OCCN1CCOCC1)C2 | -106
27 | Cn1cc(S(=O)(=O)N(CC(F)(F)F)C2CC2)cc1C(N)=O | 1.54
28 | COc1cc(COCC2CCN(Cc3ccccn3)CC2)cc(OC)c1 | -0.77
29 | CCN1CC2(CCN(CC3CCCO3)CC2)OC1=O (stereo not given) | -9.49
30 | Cc1cccc(-c2nccnc2C2CCCN(C)C2)c1 (stereo not given) | 11.8
31 | CCc1cc(N2CCC(NCCc3nc(C)c(C)s3)CC2)nc(C)n1 | 4.15
32 | CC(C)N1CCC(CC(=O)NCCc2cc(O)ncn2)CC1 | -10.1
33 | Cc1cc(=O)[nH]c(-n2nc(-c3ccccc3)cc2N)n1 | -11.4
34 | Cc1nnc(CCNC(=O)Nc2ccc(S(C)(=O)=O)cc2)[nH]1 | 6.21
35 | CC(C)c1ccccc1NC(=O)N1C[C@@H]2CC[C@H](C1)N(C)C2=O | -7.67
36 | CN(Cc1nc(N)nc(N(C)C)n1)Cc1cccc2ccccc12 | -3.23
37 | Cc1ccc(C)c(CC(=O)NC2CCCS(=O)(=O)C2)c1 (stereo not given) | -5.26
38 | CN1C(=O)[C@H]2CC[C@@H]1CN(C(=O)Nc1cccc3ccccc13)C2 | -18.9
39 | CN(C)Cc1cccc(-c2cccnc2C(=O)NCc2ccco2)c1 | 20
40 | CCn1cnnc1CNC(=O)N1CCOC(c2ccc(F)cc2)C1 (stereo not given) | -5.45
